Laboratory results taken from PubChem BioAssay AID504329 (Southern Research Specialized Biocontainment Screening …, 2011).
Screen size: about 340,000 compounds; about 1,000 (0.29%) were called active. These entries were drawn from the full list. Potency and affinity values are given separately. Values without a mark were called inactive. Cut-off read from the data, not from the text of the source: inconclusive = inhibition above about 27% without an active follow-up result; inactive = below that.

Assay: NS1A inhibition, H1N1 influenza, cell based functional assay (AID 504329)
Conditions: percent inhibition, at 12.5 µM, hits give high values

In order of falling inhibition:
1. Cc1ccc(C(=O)NC(=S)NNC(=O)c2ccccc2O)cc1  34.2%
2. CCN1CCCc2cc(CN(CCN3CCOCC3)C(=O)Nc3ccc(C)c(C)c3)ccc21  22.9%
3. COc1ccccc1C(=O)NC(=S)/C=C1/N(C)c2ccccc2C1(C)C  22.9%
4. Cc1onc(-c2ccccc2)c1C(=O)NC(=S)NNC(=O)c1ccc(O)cc1  22%
5. Cc1onc(-c2ccccc2)c1C(=O)NC(=S)NNC(=O)c1ccccc1O  20.2%
6. O=C(NCCCn1ccnc1)C(=O)NCC1OCCN1S(=O)(=O)c1ccc(F)cc1 (centres undefined)  19.7%
7. CN(C)N=C1c2cc(S(=O)(=O)N3CCOCC3)ccc2-c2ccc(S(=O)(=O)N3CCOCC3)cc21  19.5%
8. O=C1C(NS(=O)(=O)c2cccs2)=C(N2CCN(c3cccc(Cl)c3)CC2)C(=O)c2ccccc21  19.4%
9. Oc1ccccc1C=NCCN=Cc1ccccc1O  18.6%
10. CCOc1ccc(NC(=O)N(CCN2CCOCC2)Cc2ccc3c(c2)CCCN3CC)cc1  16.9%
11. O=C(O)c1cc2ccccc2n1-c1ccccc1  16.9%
12. Cc1nnc(NC(=O)CSc2ccc3nnc(-c4ccccn4)n3n2)s1  15.4%
13. O=C(NCCCn1ccnc1)C(=O)NCC1OCCN1S(=O)(=O)c1ccc(Cl)cc1 (centres undefined)  13.8%
14. O=C1C(NS(=O)(=O)c2cccs2)=C(N2CCN(Cc3ccccc3)CC2)C(=O)c2ccccc21  13.7%
15. O=C(NC(=S)NNC(=O)c1cc2ccccc2cc1O)c1ccco1  12.9%
16. Cc1ccccc1NC(=O)CSc1ccc(-c2ccccn2)nn1  12.1%
17. O=[N+]([O-])c1ccc(CSc2nc3ccccc3o2)cc1  11.7%
18. CCOC(=O)c1nc(Nc2ccc(Nc3ccccc3)cc2)c2ccccc2n1  10.9%
19. O=C1C(NS(=O)(=O)c2cccs2)=C(N2CCOCC2)C(=O)c2ccccc21  10.6%
20. O=C(NC(=S)NNC(=O)c1ccco1)c1ccc(F)cc1  9.62%
21. O=C(Cc1ccc(Cl)cc1)Nc1ccccc1C(=O)Nc1ccc(C(=O)O)cc1  9.57%
22. COc1ccccc1C(=O)NNC(=S)NC(=O)c1cccs1  8.16%
23. Cc1ccc(-n2c(CNc3ccc(F)cc3)nnc2SCC(N)=O)cc1  6.65%
24. O=C1CCC(=O)N1OCCOc1ccccc1  6.54%
25. O=[N+]([O-])c1cc(Cl)ccc1N1CCOCC1  6.25%
26. CCN(c1ccccc1)S(=O)(=O)c1ccc2c(c1)CCCN2C(C)=O  5.4%
27. Cc1ccc(C(=O)NC(=S)/C=C2\N(C)c3ccccc3C2(C)C)cc1  5.06%
28. O=C(CSc1ccc(-c2ccccn2)nn1)Nc1nccs1  4.83%
29. O=[N+]([O-])c1ccc(Cl)cc1Sc1nc2ccccc2o1  4.69%
30. O=C(NNC(=S)NC(=O)c1ccccc1)c1cccnc1  4.4%
31. COc1cccc(N2CCN(C(=S)Nc3ccccc3)CC2)c1  4.19%
32. C[N+]1=C(/C=C/Nc2ccccc2Cl)C(C)(C)c2ccccc21  3.87%
33. Cc1ccc(NC(=O)CSc2ccc(-c3ccccn3)nn2)c(C)c1  3.42%
34. CCOC(=O)c1cnc2c(OC)cccc2c1N1CCN(c2ccccn2)CC1  3.27%
35. COc1cc([N+](=O)[O-])c(N2CCOCC2)c([N+](=O)[O-])c1OC  3.06%
36. O=[N+]([O-])c1ccc(C[n+]2cccc3ccccc32)cc1  2.93%
37. COc1ccc(S(=O)(=O)N2CCOC2CNC(=O)C(=O)NCCc2ccccc2)cc1OC (centres undefined)  2.48%
38. O=C(c1ccc([N+](=O)[O-])cc1)N(c1ccccn1)c1ccccn1  2.4%
39. Cc1ccc(/C=C/C(=O)NC(C)c2ccccc2)cc1 (centres undefined)  2.36%
40. Cc1ccccc1C(=O)NNC(=S)NC(=O)c1cccnc1  2.35%
41. CC(=O)CCCC(NS(=O)(=O)CCC(Cl)(Cl)Cl)c1ccccc1 (centres undefined)  1.88%
42. COc1ccccc1OCc1nc2ccccc2[nH]1  1.78%
43. O=C(NC(=S)NNC(=O)c1ccccc1O)c1ccc([N+](=O)[O-])cc1  1.41%
44. COc1ccc(NC(=O)CSc2ccc(-c3ccccn3)nn2)cc1OC  1.4%
45. Cc1cccc(OC(=O)n2c(=S)oc3cc(Cl)ccc32)c1  1.29%
46. O=c1c(-c2ccccc2)c(O)cc(-c2ccncc2)n1-c1ccc(Cl)cc1  1.22%
47. O=c1ccc(/C=C/c2ccccc2)nn1Cc1ccc(F)cc1  1.19%
48. COc1cccc(OC)c1C(=O)Nc1sc2c(c1C(N)=O)CCN(Cc1ccccc1)C2  0.91%
49. Cc1ccc(C)n1-n1cnc2sc3c(c2c1=O)CCC3  0.86%
50. CCOC(=O)C1CCN(Cc2ccc(OC)c(C)c2OC)CC1  0.38%
51. COc1ccc(C(=O)NC(=S)NNC(=O)c2ccccc2O)cc1  0.2%
52. CCN(Cc1cnn(C)c1)C(=O)CC1C(=O)NCCN1Cc1cccc(OC)c1OC (centres undefined)  -0.14%
53. CCCCCC(=O)Nc1ccc(S(=O)(=O)Nc2nccc(C)n2)cc1  -0.66%
54. C[N+]1=C(/C=C/Nc2ccccc2)C(C)(C)c2ccccc21  -0.67%
55. O=C(O)C(Cc1ccccc1)N=C(NS(=O)(=O)c1ccccc1)c1ccccc1 (centres undefined)  -1.07%
56. CCOC(=O)N1CCN(S(=O)(=O)N2CCCC(C(=O)NCc3ccc(OC)cc3)C2)CC1 (centres undefined)  -1.33%
57. O=C(CCN1C(=O)/C(=C/c2ccccc2Cl)SC1=S)Nc1cccnc1  -1.44%
58. O=C(CSc1ccc2nnc(-c3ccncc3)n2n1)Nc1nccs1  -1.97%
59. O=C(CCN1C(=O)c2ccccc2S1(=O)=O)N1CCN(c2ccccc2F)CC1  -1.99%
60. Cc1ccccc1C(=O)NNC(=S)NC(=O)c1cccs1  -2.01%
61. CC(=O)OCCc1c(C)nc2nc[nH]n2c1=O  -2.62%
62. Cc1ccc(NCc2ccc(O)c3ncccc23)cc1C  -2.65%
63. OC1(C#CCN2CCCC2)CCCCC1  -3.16%
64. Cc1csc(NC(=O)CSc2ccc(-c3ccccc3)nn2)n1  -3.27%
65. N#CC(C#N)=C1NC(N)=C(C#N)C(c2ccccc2)=C1C#N  -3.59%
66. CN1CCN(C2=C(NS(=O)(=O)c3cccs3)C(=O)c3ccccc3C2=O)CC1  -3.67%
67. Cc1ccccc1C(=O)NNC(=S)NC(=O)c1ccccc1  -4.23%
68. Cc1csc(NC(=O)CSc2nnc(NC(=O)C3CC(=O)N(c4ccccc4)C3)s2)n1 (centres undefined)  -4.67%
69. Cc1ccc(NC(=O)c2cccc(NC(=O)/C=C/c3ccco3)c2)cc1C  -4.7%
70. CCOC(=O)C1CCN(Cc2c(O)ccc3ccccc23)CC1  -4.79%
71. CC(C)[C@H](NC(=O)C1CCN(C(=O)[C@@H]2CCCN2)CC1)C(=O)NCc1ccc(F)cc1  -5.22%
72. O=[N+]([O-])c1ccc(C[n+]2cccc3c4ccccc4ccc32)cc1  -5.37%
73. Cc1ccc(S(=O)(=O)NC(=O)Nc2ccc(F)cc2)cc1  -6.14%
74. O=C(COc1cccc(NC(=O)c2cccs2)c1)c1ccc(F)cc1  -6.64%
75. COc1ccccc1C(CNC(=O)c1ccc(S(=O)(=O)N2CCCCC2)cc1)N(C)C (centres undefined)  -6.72%
76. COc1cccc(CN(C)C(=O)c2ccc(OCC(=O)N3CCOCC3)c(OC)c2)c1  -6.73%
77. Cc1ccc(S(=O)(=O)NC(=O)Nc2ccccc2)cc1  -7.51%
78. Cc1cccc(NS(=O)(=O)c2cccc(C(=O)N3CCN(C/C=C/c4ccccc4)CC3)c2)c1  -7.79%
79. COc1ccc(/C=C/C(=O)OCC(=O)Nc2cccc(C(C)=O)c2)cc1  -8.13%
80. COc1ccc(C)cc1NC(=O)CSc1ccc(-c2cccnc2)nn1  -8.69%
81. Oc1ccccc1C=NCCCCCCN=Cc1ccccc1O  -8.96%
82. CCc1cccc(OCC(=O)N(C)CC(=O)Nc2cccc(F)c2)c1  -9.68%
83. Cc1ccc(F)cc1NC(=O)CSc1nnc(CNC(=O)c2ccco2)n1C  -10.7%
84. Cc1cccc(-c2ccc3ncnc(NCc4cccs4)c3c2)c1  -11%
85. O=C(CCc1nnc(Cc2ccc(-c3ccccc3)cc2)o1)NCC1CC1  -11.2%
86. CCOC(=O)c1nc(Nc2ccc(N3CCOCC3)cc2)c2ccccc2n1  -12.1%
87. COc1ccc(CCN2CC(C(=O)Nc3ccccc3F)CC2=O)cc1OC (centres undefined)  -13.5%
88. O=C(NNC(=O)c1ccccc1O)c1ccco1  -15.8%
89. O=C(CSCc1ccc([N+](=O)[O-])cc1)Nc1ccccc1C(=O)O  -16.2%
90. Cc1ccc2nc(C)cc(N3CCOCC3)c2c1  -16.8%
91. Cc1ccc(C)c(S(=O)(=O)N2CCN(Cc3ccc(O)c4ncccc34)CC2)c1  -17.5%
92. O=C(NNC(=S)NC(=O)c1ccccc1)c1cccc([N+](=O)[O-])c1  -20.7%
93. O=C1CCN(S(=O)(=O)c2ccccc2)CCN1CCOCc1ccc(Cl)cc1  -21.7%
94. Cn1c(C(=O)O)cc2cc(Oc3ccccc3)ccc21  -27.7%
